A short description of experiment [1]: inhibitors of TNFa-induced NFkB p65 translocation, primary screen, imaging, HUVEC, MLSMR starter and 10KST1 sets (AID 438;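 active = inhibition above 20% together with a positive visual image hit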;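 also: compound added about 3h40 before a 20 min TNFalpha stimulation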;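 as to inhibition: signal is the nuclear over cytoplasmic p65 intensity ratio per well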). The settings on record: HUVEC TNFa-induced p65 nuclear translocation; cell count: measured here: nuclei count (cytotoxicity indicator), at 2.08 µM; inhibition: at 2 µM, stronger effect = higher value, 0% TNFa-plus-vehicle, 100% no-TNFa wells.
Experiment [2] is described as follows: reduction of polyQ htt aggregates in cells – imaging, exon1htt(103Q)mCFP cells, high-content imaging, primary screen (AID 483;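 active = visual image review flags a hit and inhibition of aggregation exceeds 20%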;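 also: compound exposure lasted 3 days before fixation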;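 as to nuclei count: percent of the per-plate median nuclei count of sample wells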). The settings on record: exon1htt(103Q)mCFP cell line, aggregate imaging, at 2 µM; inhibition of aggregation: stronger effect = higher value; nuclei count: measured here: cell count, toxicity.
A short description of experiment [3]: endothelial E-selectin expression blockers – imaging, HUVEC, immunofluorescence, MLSMR starter and 10KST1 sets, primary screen (AID 487;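 active = visually confirmed hit in the image check and inhibition above 20%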;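 as to inhibition: signal is fraction of cell area covered by stained E-selectin grains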;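 as to nuclei count: 100% = median nuclei count of all wells on the same plate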). The settings on record: HUVEC TNFalpha-induced E-selectin immunofluorescence imaging, at 2 µM; inhibition: stronger effect = higher value; nuclei count: measured here: cell number, toxicity.
Experiment [4] in a line: Primary imaging screen for DUSP6 inhibitors that restore phospho-Erk in transfected HeLa cells, chemical complementation (AID 609;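 active = compounds giving at least 50% inhibition in the cell-based MKP-3 phosphatase rescue imaging test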;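 as to inhibition: phospho-Erk level distribution per well compared with pooled transfected vehicle control wells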). The settings on record: HeLa MKP-3 transfected, phospho-Erk imaging KS statistic, at 10 µM, cells stimulated with TPA for 15 min.
Experiment [5] addresses Dual specificity protein phosphatase 6 (Homo sapiens) (UniProt Q16828). The description is as above. The settings on record: HeLa MKP-3 transfected, phospho-Erk imaging KS statistic; at 10 µM; stronger effect = higher value; cells stimulated with TPA for 15 min.
Experiment [6] addresses Voltage-gated potassium channel subunit beta-2 (Rattus norvegicus) (UniProt P62483). Description: inhibitors of rat Kvbeta2 reductase activity – biochemical, NADPH fluorescence, primary screen (AID 622;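 active = fluorescence slope higher than the sample average by over 3 SD, cut at about -0.22 in these data, passing the limit was not always enough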;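 also: slope of raw intensity against log time taken from 70 to 1610 s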). The settings on record: recombinant KvBeta, 4-cyanobenzaldehyde reduction, at 10 µM, stronger effect = higher value.
The target is the same in experiment [7]. Briefly: enhancers of rat Kvbeta2 NADPH turnover – biochemical, NADPH fluorescence, primary screen (AID 623;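 active = NADPH fluorescence slope more negative than the mean of all samples by about 3 SD, 99.7% confidence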;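 also: fluorescence intensity change per second fitted from 20 to 320 s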). The settings on record: Recombinant KvBeta, NADPH fluorescence decrease slope, 10 min; at 10 µM; stronger effect = lower value.
Experiment [8] deals with Alpha-2C adrenergic receptor (Homo sapiens) (UniProt P18825). Description: compounds altering alpha2C-coupled GIRK flux – cell-based, HEK293 alpha2C/GIRK1/2, thallium flux, primary screen (AID 624;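 active = fluorescence slope after compound addition differing from the mean of all screened samples at 99.7% confidence, in either direction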;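 also: slope of fluorescence ratio to pre-addition baseline per second over 15 to 24 s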). The settings on record: thallium flux BTC fluorescence, at 10 µM, actives lie on both sides.
Experiment [9] can be described thus: inhibitors of larval lipid processing in zebrafish, primary screen, whole organism, PED6 fluorescence, gall bladder and intestine (AID 686;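 active = a full or partial loss of lipid-probe fluorescence in the fish gall bladder, intestine or both, judged by eye; inactive = no fluorescence loss, or compound toxic to the fish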;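 also: larvae 5 to 7 days old with five fish per well; signal comes from phospholipase A2 cleavage of quenched PED6 carried via bile; overnight exposure to compound and PED6 before scoring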). The settings on record: Zebrafish larvae PED6 lipid processing, fluorescence scoring; screened at 20 µM (by protocol).
Experiment [10] in a line: loss of swimming-algae plug formation – whole organism, Chlamydomonas reinhardtii, WT vs cilia-less mutant, absorbance, 96-well, primary screen (AID 463189).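 Also: 0% = wild type cc124 cells in DMSO and 100% = ciliumless bld1 mutant cells.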 The settings on record: Chlamydomonas reinhardtii gravitaxis, OD600 absorbance, 2 days; at 10 µM; stronger effect = higher value.
Experiment [11] can be described thus: blockers of RIG-like receptor reporter activation – cell-based, Sendai virus stimulus, luciferase, 10K MLSCN set, TLR/RLR signaling modifier project, primary screen (AID 602276;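 active = inhibition at or above 50% at 10 µM; inactive = inhibition below 50%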;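 also: firefly luciferase from ISG56 promoter only with Renilla not read in this screen; 0% = Sendai virus plus DMSO and 100% = medium plus DMSO without virus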). The settings on record: HEK293 RL24 IRF3 luciferase reporter, at 10 µM, stronger effect = higher value.
Experiment [12] can be described thus: TLR3 IRF3 reporter activation blockers – cell-based, poly I:C stimulus, luciferase, 10K MLSCN set, primary screen (AID 602277;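 active = inhibition of the reporter signal at or above 50%; inactive = inhibition below 50%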). The settings on record: HEK293-TLR3 RL24 IRF3 luciferase reporter, at 10 µM, stronger effect = higher value.
[13] abbreviates: measured here: cell density z-score.
Setting [14] is: measured here: nuclear c-Myc green intensity z-score.
Setting [15] is: measured here: nuclear pErk red intensity z-score, stronger effect = higher value.

Molecules are shown by their SMILES. Values joined by “and” are separate entries in the source; they are usually repeats but may differ in a detail not shown here. Equal values may be shown once. Active and inactive are the calls of the source.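 The calls were made as follows, unless noted: active = inhibition at or above 50% relative to wild type and mutant plate controls; inactive = inhibition below 50%.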

Voltage-gated potassium channel subunit beta-2 (Rattus norvegicus), sequence (P62483 whole entry, looked up): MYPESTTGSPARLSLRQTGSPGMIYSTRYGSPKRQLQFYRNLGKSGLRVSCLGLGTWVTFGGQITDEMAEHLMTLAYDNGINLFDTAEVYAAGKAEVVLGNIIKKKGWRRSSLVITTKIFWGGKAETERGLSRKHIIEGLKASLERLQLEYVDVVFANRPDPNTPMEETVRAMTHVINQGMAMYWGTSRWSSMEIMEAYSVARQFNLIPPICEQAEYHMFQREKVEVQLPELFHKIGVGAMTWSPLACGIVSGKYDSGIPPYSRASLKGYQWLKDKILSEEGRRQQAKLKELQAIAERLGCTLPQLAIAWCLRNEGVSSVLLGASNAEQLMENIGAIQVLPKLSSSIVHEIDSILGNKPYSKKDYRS
Dual specificity protein phosphatase 6 (Homo sapiens), sequence (Q16828 whole entry, looked up): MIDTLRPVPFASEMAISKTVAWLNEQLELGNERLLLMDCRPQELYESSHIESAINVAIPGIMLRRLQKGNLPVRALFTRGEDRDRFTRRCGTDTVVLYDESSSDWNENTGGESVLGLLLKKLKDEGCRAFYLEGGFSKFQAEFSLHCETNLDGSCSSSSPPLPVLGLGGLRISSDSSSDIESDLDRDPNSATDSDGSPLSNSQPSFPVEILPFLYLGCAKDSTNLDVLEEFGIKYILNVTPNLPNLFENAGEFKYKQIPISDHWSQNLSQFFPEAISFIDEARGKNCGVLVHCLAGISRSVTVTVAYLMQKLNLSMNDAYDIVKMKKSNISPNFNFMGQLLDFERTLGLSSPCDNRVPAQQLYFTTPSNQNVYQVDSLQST
Alpha-2C adrenergic receptor (Homo sapiens), sequence (P18825 whole entry, looked up): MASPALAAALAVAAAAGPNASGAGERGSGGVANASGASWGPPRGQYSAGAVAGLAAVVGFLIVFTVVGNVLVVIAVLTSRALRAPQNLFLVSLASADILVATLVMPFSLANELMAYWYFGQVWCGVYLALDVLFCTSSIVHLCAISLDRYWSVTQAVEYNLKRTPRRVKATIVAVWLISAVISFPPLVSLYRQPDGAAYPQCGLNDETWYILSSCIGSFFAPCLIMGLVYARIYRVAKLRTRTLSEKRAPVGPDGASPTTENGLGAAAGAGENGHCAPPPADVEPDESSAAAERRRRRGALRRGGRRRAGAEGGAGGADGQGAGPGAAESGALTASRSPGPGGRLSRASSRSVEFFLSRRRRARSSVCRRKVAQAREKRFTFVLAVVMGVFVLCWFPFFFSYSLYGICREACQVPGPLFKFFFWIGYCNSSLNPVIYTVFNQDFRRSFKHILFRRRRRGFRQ

In the case of `C[C@]12CCC(=O)C=C1CC[C@@H]1[C@@H]2[C@@H](O)C[C@@]2(C)[C@H]1CC[C@]2(O)C(=O)CO`, the cell count in experiment [1] is 526. Also, the inhibition in [1] is 1.3% (inactive); in [3] it was -35.4% (inactive); in experiment [5], 5.42% (inactive); in experiment [10], 2.91% (inactive) and -18.2% (inactive); in experiment [11] it was 4.18% (inactive); in experiment [12], 38.7% (inactive). The inhibition of aggregation in [2] is -3.8% (inactive). Further, the results for the nuclei count in experiment [2] and in experiment [3] were 63.5% and 94.1%, respectively. Moreover, the z-score in [4] (setting [13]) was -3.38; in experiment [4] (setting [14]), -0.793; in experiment [4] (setting [15]) it was -0.0815. The fluorescence slope in experiment [6] is -0.459 (inactive). Further, the NADPH fluorescence slope in [7] was -3.2e-05 (inactive). Further, the slope in experiment [8] is 0.00455 (inactive). In addition, the result in experiment [9] was inactive.
`O=C1NC2c3ccccc3C(=O)N2c2c1cnn2-c1ccccc1` (stereo not given): the cell count in experiment [1] was found to be 603. The inhibition in experiment [1] is -7.1% (inactive); in experiment [3], -48.5% (inactive); in experiment [5], 7.83% (inactive); in experiment [10] it was 14.6% (inactive); in [11], -6.19% (inactive); in [12], 6.35% (inactive). Also, the inhibition of aggregation in experiment [2] is -11.1% (inactive). The values for the nuclei count in experiment [2] and in experiment [3] were 111% and 146%, respectively. The z-score is 0.407 in experiment [4] (setting [13]), 0.889 in experiment [4] (setting [14]) and -0.995 in experiment [4] (setting [15]). The fluorescence slope in [6] is -0.425 (inactive). The NADPH fluorescence slope in [7] is -1.7e-05 (inactive). Also, the slope in experiment [8] was 0.00503 (inactive). Also, the outcome in experiment [9] was inactive.
On to `CC(C)Cc1nc(N2CCN(C(=O)c3ccco3)CC2)c(C#N)c2c1CCC2`, for which the cell count in experiment [1] was 615. For the same molecule, the inhibition in [1] was 2% (inactive); in experiment [3] it was -37.8% (inactive); in [5] it was -1.75% (inactive); in experiment [10], -2% (inactive); in experiment [11] it was 10.7% (inactive); in experiment [12], 12.6% (inactive). In addition, the inhibition of aggregation in experiment [2] is -13.4% (inactive). The nuclei count in [2] came to 106%; in experiment [3] it was 116%. For the same molecule, the results for the z-score in experiment [4] (setting [13]), in [4] (setting [14]) and in [4] (setting [15]) were 0.33, 2.04 and -0.551, respectively. Further, in experiment [6], the fluorescence slope is -0.498 (inactive). The NADPH fluorescence slope in experiment [7] is -7e-05 (inactive). Besides, in [8], the slope was 0.00426 (inactive). The result in experiment [9] was inactive.
As to `CC(C)(C)n1cnc2cc(NS(=O)(=O)c3ccc(Br)cc3)ccc21`, in experiment [1], the cell count turned out to be 543. The inhibition was -1.5% (inactive) in [1]; -37% (inactive) in experiment [3]; -5.26% (inactive) in experiment [5]; -15% (inactive) in experiment [10]; 15.5% (inactive) in experiment [11]; 13.8% (inactive) in experiment [12]. Besides, the inhibition of aggregation in [2] was -9.9% (inactive). Besides, the nuclei count in [2] turned out to be 99.9%; in experiment [3], 108%. The values for the z-score in experiment [4] (setting [13]), in experiment [4] (setting [14]) and in [4] (setting [15]) were 0.246, 1.31 and -0.322, respectively. The fluorescence slope in experiment [6] is -0.373 (inactive). Further, the NADPH fluorescence slope in [7] was 2.9e-05 (inactive). Moreover, the slope in [8] was 0.00461 (inactive). For the same molecule, in experiment [9], the call was inactive.
In the case of `Brc1cccc(-c2cnc3n2CCCCC3)c1`, in experiment [1], the cell count was found to be 517. Also, the inhibition was -12.1% (inactive) in experiment [1]; -58.1% (inactive) in experiment [3]; -8.95% (inactive) in [5]; 59.2% (active) in [10]; -2.77% (inactive) in experiment [11]; -38% (inactive) in [12]. Also, in experiment [2], the inhibition of aggregation is 5.1% (inactive). Moreover, the nuclei count is 76.5% in [2] and 139% in experiment [3]. In addition, the z-score in experiment [4] (setting [13]) was 0.246; in experiment [4] (setting [14]), -0.612; in experiment [4] (setting [15]) it was 1.65. The fluorescence slope in experiment [6] is -0.446 (inactive). In experiment [7], the NADPH fluorescence slope was -0.000303 (inactive). Besides, in experiment [8], the slope is 0.00481 (inactive). Further, the result in [9] was inactive.
On to `CCOC(=O)N1CCN(C(=O)c2cn(CC)c3cc(N4CCN(C)CC4)c(F)cc3c2=O)CC1`, for which the cell count in experiment [1] came to 544. In addition, the inhibition is 2.6% (inactive) in experiment [1]; -20.9% (inactive) in experiment [3]; -7.28% (inactive) in experiment [5]; 15.7% (inactive) in experiment [10]; 21.5% (inactive) in experiment [11]; 21.4% (inactive) in experiment [12]. Further, in [2], the inhibition of aggregation is 15.1% (inactive). The figures for the nuclei count in experiment [2] and in experiment [3] were 96% and 121%, respectively. Also, the figures for the z-score in experiment [4] (setting [13]), in [4] (setting [14]) and in [4] (setting [15]) were 0.456, 0.816 and -1.34, respectively. Further, in [6], the fluorescence slope was -0.267 (inactive). The NADPH fluorescence slope in experiment [7] was 1.3e-05 (inactive). In [8], the slope is 0.00518 (inactive). Further, the outcome in experiment [9] was inactive.
Consider `CC(C)COc1nc2ccccc2nc1C(C#N)C(=O)NC1CCCCC1` (stereo not given), for which the cell count in experiment [1] was 342. Further, the inhibition in [1] was -6.5% (inactive); in [3], -27.9% (inactive); in experiment [5], -5.26% (inactive); in experiment [10], 9.16% (inactive); in experiment [11] it was 13.4% (inactive); in [12], 8.92% (inactive). For the same molecule, in experiment [2], the inhibition of aggregation is 11.7% (inactive). Moreover, the nuclei count in experiment [2] stood at 98.8%; in [3], 133%. In addition, the figures for the z-score in experiment [4] (setting [13]), in [4] (setting [14]) and in [4] (setting [15]) were 0.00555, 0.614 and 0.00363, respectively. In addition, in [6], the fluorescence slope is -0.423 (inactive). For the same molecule, in [7], the NADPH fluorescence slope was -0.00013 (inactive). In addition, the slope in [8] is 0.00573 (inactive). Moreover, the molecule was classed as inactive in experiment [9].
For the molecule `CN(C)CCOc1ccccc1Cc1ccccc1`, the cell count in experiment [1] was 539. Moreover, the inhibition is 5.9% (inactive) in [1]; -66.7% (inactive) in experiment [3]; 10.2% (inactive) in experiment [5]; 147% (active) in experiment [10]; 17.7% (inactive) in experiment [11]; 43% (inactive) in experiment [12]. Besides, the inhibition of aggregation in experiment [2] is -17.6% (inactive). The nuclei count in [2] came out at 92.7%; in experiment [3] it was 118%. Further, the figures for the z-score in [4] (setting [13]), in experiment [4] (setting [14]) and in experiment [4] (setting [15]) were -0.59, 1.74 and -0.949, respectively. The fluorescence slope in experiment [6] was -0.506 (inactive). Moreover, in [7], the NADPH fluorescence slope was 2.6e-05 (inactive). In addition, in [8], the slope was 0.00455 (inactive). In addition, the outcome in [9] was inactive.
Regarding `CCC(NC(C)C)C(O)c1ccc(O)c2[nH]c(=O)ccc12` (stereo not given), the cell count in [1] came to 682. Besides, the inhibition in experiment [1] was -3% (inactive); in experiment [3], -80% (inactive); in experiment [5], 13.3% (inactive); in experiment [10], 23.9% (inactive); in experiment [11], 17.4% (inactive); in [12] it was 45.8% (inactive). In addition, the inhibition of aggregation in experiment [2] was -11.3% (inactive). Moreover, the nuclei count in [2] is 109%; in experiment [3], 142%. Besides, the z-score came to 0.193 in experiment [4] (setting [13]), 0.138 in [4] (setting [14]) and 0.273 in [4] (setting [15]). Also, the fluorescence slope in experiment [6] was -0.49 (inactive). Moreover, the NADPH fluorescence slope in experiment [7] was -3.3e-05 (inactive). The slope in experiment [8] is 0.00523 (inactive). Further, in experiment [9], the result was inactive.
With `NC(=O)N1c2ccccc2C=Cc2ccccc21`, in experiment [1], the cell count came to 639. Moreover, the inhibition in experiment [1] is -4.6% (inactive); in experiment [3] it was -55.6% (inactive); in experiment [5], 15.3% (inactive); in experiment [10] it was 5.34% (inactive) and 20.1% (inactive); in experiment [11], 7.49% (inactive); in [12], 22.1% (inactive). Moreover, the inhibition of aggregation in [2] is -10.6% (inactive). The nuclei count in experiment [2] came to 110%; in experiment [3] it was 127%. Moreover, the z-score was -0.0512 in experiment [4] (setting [13]), 0.625 in [4] (setting [14]) and -1.48 in [4] (setting [15]). Also, the fluorescence slope in experiment [6] is -0.492 (inactive). Besides, in experiment [7], the NADPH fluorescence slope was -4.6e-05 (inactive). The slope in [8] is 0.00463 (inactive). For the same molecule, the result in experiment [9] was inactive.

Values taken from PubChem BioAssay.
